The nature of assay [1]: qHTS assay to identify small molecule antagonists of the estrogen receptor beta (ER-beta) signaling pathway - cell viability counter screen (AID 1259382).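 Note: HEK293T cells carrying ER-beta-UAS-bla reporter stimulated with estradiol; series mostly up to about 92 µM; nearly all actives have a fitted effect of over 55% in size.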 The procedure, abridged:
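HEK293T ER-beta-UAS-bla, 2% charcoal-stripped FBS; compounds + 1nM E2 16 hr 37C; CellTiter-Glo luminescence, 30 min RT.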
Background: In qHTS, concentration-response curves come from the screen itself.

Assay [2] in a line: qHTS assay to identify small molecule agonists or antagonists of the thyroid stimulating hormone receptor (TSHR) signaling pathway - wild type cell line counter screen (AID 1259384; calls by dose curve). The method, boiled down:
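Wild-type Hek293 cells, 800/well, 18 h at 37C, then compound with Ro20-1724 for 30 min RT. cAMP by HTRF (cAMP-d2/anti-cAMP cryptate), 1 h RT, fluorescence read. 15 concentrations, triplicates.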

A short description of assay [3]: qHTS assay to identify small molecule agonists of the estrogen receptor alpha (ER-alpha) signaling pathway in the presence of an antagonist - cell viability counter screen (AID 1259386).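 Note: series mostly up to about 92 µM; cells exposed to compounds for 22 h at 37 °C before the viability read; nearly all actives have a fitted effect of over 30% in size.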 The method, boiled down: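 Steps: 5-day stripped-FBS culture; seed and incubate 24hr; add ICI-182,780 (10.0nM final); pin 15-point compound titration; incubate 22hr at 37C; add CellTiter-Fluor at 21hr; read fluorescence.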

Assay [4] addresses Progesterone receptor (Homo sapiens) (UniProt P06401). Description: qHTS assay to identify small molecule agonists of the progesterone receptor (PR) signaling pathway (AID 1346784; calls by dose curve; note: nearly all actives have a fitted effect of over 30% in size; note: potency is the fitted concentration of half-maximal effect). The method, boiled down:
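HEK 293T PR-UAS-bla reporter cells, 2% charcoal-stripped FBS; 6 hr settle at 37C/5% CO2, compound (DMSO) 16 hr, LiveBLAzer B/G FRET substrate 2 hr RT, fluorescence intensity read.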

Assay [5] has the same target. The assay is described as follows: qHTS assay to identify small molecule antagonists of the progesterone receptor (PR) signaling pathway (AID 1346795; active = well fitted inhibition curve with a large enough effect in the signal ratio in the repeat runs, not every such curve was filed as active; the % refers to the signal ratio). The method, boiled down: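 Beta-lactamase reporter, HEK293T PR-UAS-bla line; 2% charcoal-stripped FBS; 6 hr pre-incubation, 37C/5% CO2. Compound + R5020 1 nM final, 16 hr. LiveBLAzer B/G FRET substrate, 2 hr RT; fluorescence intensity read.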

The nature of assay [6]: qHTS assay to identify small molecule antagonists of the progesterone receptor (PR) signaling pathway - cell viability counter screen (AID 1346798). For activity change, negative = cytotoxicity: series mostly up to about 92 µM. Note: nearly all actives have a fitted effect of over 50% in size. Note: potency is the fitted concentration of half-maximal effect. The procedure, abridged: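 Luminescence readout (CellTiter-Glo, 30 min, RT) of viability in PR-UAS-bla HEK293T cells exposed to compound and R5020 agonist for 16 hr at 37C, 5% CO2; run in the same wells as the beta-lactamase reporter read.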

Assay [7] in a line: qHTS assay to identify small molecule antagonists of the TGF-beta/Smad signaling pathway - cell viability counter screen (AID 1346824). Note: nearly all actives have a fitted effect of over 50% in size. The procedure, abridged:
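SBE-bla HEK 293T cells, incubated overnight, then compound plus 0.25 ng/mL TGF-beta1 (stock added) for 5 hr at 37 C. Viability was read in the same wells by CellTiter-Glo luminescence after 30 min at room temperature.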

Assay [8] in a line: qHTS assay to identify small molecule agonists of the progesterone receptor (PR) signaling pathway - cell viability counter screen (AID 1346799; calls by dose curve; note: nearly all actives have a fitted effect of over 45% in size). The method, boiled down:
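HEK293T PR-UAS-bla, 3,000 cells/well, 2% charcoal-stripped FBS; 6 h settle, compound 16 h at 37C/5% CO2; LiveBLAzer 2 h RT, then CellTiter-Glo 30 min RT, luminescence read.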

The target of assay [9] is Thyrotropin receptor (Homo sapiens) (UniProt P16473). The assay is described as follows: qHTS assay to identify small molecule antagonists of the thyroid stimulating hormone receptor (TSHR) signaling pathway (AID 1259385; calls by dose curve; note: nearly all actives have a fitted effect of over 20% in size). The procedure, abridged:
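TSHR-HEK293 cells (800/well) plated 18 h, then compounds with Ro20-1724 and TSH at 1.5 ng/mL final, 30 min at room temperature. cAMP quantified by HTRF (cAMP-d2/anti-cAMP-cryptate, 1 h); 15 concentrations in triplicate.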

Records with an inconclusive call do not appear. Values without a mark were called inactive. Active and inactive are the calls of the source. Unless noted, calls come from the whole dose curve; as a rule, active = well fitted curve in the direction sought with a large enough effect in the repeat runs; inconclusive = weak or mixed curves; inactive = no such curve, though single readings can be large; an effect the other way counts as inactive or inconclusive.
% is set by controls: 0 for no effect and ±100 for the full control effect.

Sequence of Progesterone receptor (Homo sapiens) (P06401 whole entry, looked up): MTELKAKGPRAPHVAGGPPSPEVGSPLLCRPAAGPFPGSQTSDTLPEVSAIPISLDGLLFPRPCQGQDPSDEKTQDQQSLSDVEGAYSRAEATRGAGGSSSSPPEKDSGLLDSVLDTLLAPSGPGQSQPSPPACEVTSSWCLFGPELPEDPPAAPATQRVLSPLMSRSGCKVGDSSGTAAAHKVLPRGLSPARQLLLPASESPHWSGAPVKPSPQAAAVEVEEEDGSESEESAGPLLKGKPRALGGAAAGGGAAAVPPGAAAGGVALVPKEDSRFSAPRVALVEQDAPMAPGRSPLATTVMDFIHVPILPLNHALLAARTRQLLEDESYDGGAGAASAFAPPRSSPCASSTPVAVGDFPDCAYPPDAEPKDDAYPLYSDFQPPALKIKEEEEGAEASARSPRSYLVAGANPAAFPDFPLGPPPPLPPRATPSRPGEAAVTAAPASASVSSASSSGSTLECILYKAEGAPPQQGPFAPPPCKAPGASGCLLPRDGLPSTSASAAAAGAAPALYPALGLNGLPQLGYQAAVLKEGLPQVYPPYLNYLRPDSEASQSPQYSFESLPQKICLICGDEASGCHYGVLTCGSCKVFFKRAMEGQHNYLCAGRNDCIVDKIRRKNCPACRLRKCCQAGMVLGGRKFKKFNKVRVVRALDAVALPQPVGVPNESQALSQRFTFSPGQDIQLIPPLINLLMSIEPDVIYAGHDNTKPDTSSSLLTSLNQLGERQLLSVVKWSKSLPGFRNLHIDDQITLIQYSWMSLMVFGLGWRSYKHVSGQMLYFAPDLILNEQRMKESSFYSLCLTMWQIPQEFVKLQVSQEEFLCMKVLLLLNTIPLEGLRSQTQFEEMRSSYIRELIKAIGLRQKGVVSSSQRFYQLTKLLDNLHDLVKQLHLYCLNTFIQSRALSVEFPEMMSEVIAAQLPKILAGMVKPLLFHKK
Sequence of Thyrotropin receptor (Homo sapiens) (P16473 whole entry, looked up): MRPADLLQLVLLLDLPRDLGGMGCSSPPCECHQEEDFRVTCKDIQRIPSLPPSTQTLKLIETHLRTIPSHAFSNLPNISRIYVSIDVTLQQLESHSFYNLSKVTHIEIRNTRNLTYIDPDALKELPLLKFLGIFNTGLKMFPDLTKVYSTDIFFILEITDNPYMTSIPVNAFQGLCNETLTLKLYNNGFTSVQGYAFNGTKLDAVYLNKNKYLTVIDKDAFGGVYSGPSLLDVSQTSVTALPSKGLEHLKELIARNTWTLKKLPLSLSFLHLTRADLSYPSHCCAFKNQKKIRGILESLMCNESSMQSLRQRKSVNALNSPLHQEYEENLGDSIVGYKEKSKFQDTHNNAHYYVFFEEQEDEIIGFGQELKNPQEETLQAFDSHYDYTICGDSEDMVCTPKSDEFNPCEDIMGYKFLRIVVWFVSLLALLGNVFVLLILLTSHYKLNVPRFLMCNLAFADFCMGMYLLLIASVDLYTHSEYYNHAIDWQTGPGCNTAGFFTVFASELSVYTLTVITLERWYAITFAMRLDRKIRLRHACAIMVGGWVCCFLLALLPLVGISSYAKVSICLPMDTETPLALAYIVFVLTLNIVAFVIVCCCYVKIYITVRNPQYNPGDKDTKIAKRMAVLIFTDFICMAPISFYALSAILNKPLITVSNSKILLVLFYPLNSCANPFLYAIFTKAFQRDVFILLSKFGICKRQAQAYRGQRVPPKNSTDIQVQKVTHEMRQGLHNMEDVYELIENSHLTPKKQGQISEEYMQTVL

Turning to `FC(F)(F)c1ccc(Cl)cc1Cl`, the call in [1], in [2] and in assay [7] was inactive. In addition, the Potency result in assay [3], in [4], in assay [5] and in assay [6] was “inactive” each time.
As to `CN[C@@H]1[C@@H](O)[C@@H](O[C@@H]2[C@H](O)[C@H](O[C@H]3OC(CN)=CC[C@H]3N)[C@@H](N)C[C@H]2N)OCC1(C)O` (some centres not stated), the compound was classed as inactive in [1], in assay [2] and in [7]. Also, the Potency result in [3], in [4], in assay [5], in assay [6] and in [8] was “inactive” in each case.
In the case of `CN(C)CCCNCCC#N`, the outcome in assay [1] was inactive. Also, the Potency result in assay [3], in assay [4], in assay [5] and in assay [6] was “inactive” throughout.
Turning to `c1ccc(CNc2ncnc3nc[nH]c23)cc1`, the compound was classed as inactive in assay [1] and in [2]. The Potency entry in assay [3], in assay [4], in [5] and in assay [6] was “inactive” in each case.
Turning to `C1CCN2C[C@@H]3C[C@@H](CN4CCCC[C@@H]34)[C@H]2C1`, the call in assay [1] and in assay [7] was inactive. For the same compound, the Potency entry in [3], in [4] and in [5] was “inactive” each time.
With `O=CO`, the activity change, negative = cytotoxicity in assay [1] was 7.25% [at 8.39 µM]; in assay [3], -5.19% [at 8.39 µM]; in assay [6], 2.97% [at 8.39 µM]; in assay [8] it was 21.2% [at 8.39 µM]. In addition, in assay [4], the Potency was 2.51 µM (active). The activity change, negative = inhibition in [5] is 8.24% [at 8.39 µM]. Also, the viability change, negative = cytotoxic in assay [7] is -0.889% [at 6.97 µM].
Consider `CCCC(C)CC` (configuration not stated), for which the compound was classed as inactive in [1], in assay [2] and in assay [7]. For the same compound, the Potency entry in assay [4], in assay [5], in assay [6] and in [8] was “inactive” each time.
With `CCCCOC(=O)C(=O)OCCCC`, in assay [1], the outcome was inactive. Also, the Potency entry in assay [3], in [4], in assay [5] and in [6] was “inactive” each time.
Turning to `Cn1c(=O)c2c(ncn2CC2OCCO2)n(C)c1=O`, the compound was called inactive in assay [1]. Moreover, the Potency result in [3], in assay [4], in assay [5], in assay [6] and in assay [8] was “inactive” each time.
In the case of `C=C(C)C(=O)OC1CC(C)CC(C)(C)C1` (configuration not stated), the call in [1], in assay [2] and in assay [7] was inactive. For the same compound, the Potency entry in [3], in [4], in assay [5], in assay [6] and in [8] was “inactive” each time.
As for `COc1cc2c3cc1Oc1cc(ccc1O)C[C@@H]1c4c(cc(OC)c(O)c4Oc4ccc(cc4)C[C@@H]3N(C)CC2)CC[N+]1(C)C`, the call in assay [1], in assay [2] and in [7] was inactive. In addition, the Potency entry in [3], in [4], in assay [5], in assay [6] and in assay [8] was “inactive” each time.
On to `C[C@H](CCC(=O)NCC(=O)O)[C@H]1CC[C@H]2[C@@H]3[C@H](O)C[C@@H]4C[C@H](O)CC[C@]4(C)[C@H]3C[C@H](O)[C@]12C`, for which the outcome in assay [1], in assay [2] and in assay [7] was inactive. Moreover, the Potency result in [4], in assay [5], in assay [6] and in [8] was “inactive” throughout.
In the case of `Cc1ccc2c(c1)c1c3n2CCNC3CCC1` (configuration not stated), the result in [2], in [9] and in [7] was inactive. Further, the Potency result in assay [3], in assay [4] and in assay [5] was “inactive” each time.
For the compound `O=C(O)c1ccccc1C(=O)Nc1ccc(S(=O)(=O)Nc2nccs2)cc1`, the compound was classed as inactive in assay [1] and in assay [7]. Also, the Potency result in assay [3], in assay [4], in assay [5], in assay [6] and in assay [8] was “inactive” each time.
With `CNCc1ccccc1`, the call in [1] and in [7] was inactive. Further, the Potency entry in [3], in assay [4], in assay [5] and in assay [8] was “inactive” throughout.
As for `COCCOCCOCCOC`, the compound was classed as inactive in assay [1] and in assay [7]. Moreover, the Potency entry in assay [3], in assay [4], in [5], in assay [6] and in [8] was “inactive” each time.
Turning to `COc1cc(C=O)ccc1OC(=O)C(C)C`, the call in assay [1], in [2] and in [7] was inactive. Besides, the Potency result in assay [3], in assay [4], in assay [5], in [6] and in assay [8] was “inactive” throughout.
With `Cc1cccc(NC(=S)N(C)C)c1`, the compound was classed as inactive in assay [2]. In [3], the Potency entry was “inactive”. The Potency in assay [6] is 30.6 µM (active).
Regarding `CCOc1ccc(NC(=O)OC(C)C)cc1OCC`, the call in [1] and in assay [7] was inactive. For the same compound, the Potency result in [3], in assay [4] and in assay [5] was “inactive” throughout.
`COc1ccc(N=Nc2cc(C)c(N=Nc3ccc(S(=O)(=O)O)cc3)cc2OC)cc1`: the call in [1], in assay [2] and in [7] was inactive. Moreover, the Potency entry in assay [4], in [6] and in assay [8] was “inactive” each time.
`NS(=O)(=O)c1ccccc1OC(F)(F)F`: the result in [1] and in [7] was inactive. Besides, the Potency result in [3], in assay [4], in assay [5], in assay [6] and in assay [8] was “inactive” in each case.
In the case of `CCCCC(CC)C(=O)OC(C)C` (configuration not stated), the compound was called inactive in [1]. The Potency result in assay [3], in assay [4], in assay [5], in [6] and in [8] was “inactive” in each case.
Consider `O=C(CN1CCN(Cc2ccc3c(c2)OCO3)CC1)N1c2ccccc2Sc2ccccc21`, for which the call in assay [1], in assay [2] and in assay [7] was inactive. Moreover, the Potency result in assay [4], in assay [5], in assay [6] and in [8] was “inactive” each time.
Consider `CO/N=C(/C(=O)N[C@@H]1C(=O)N2C(C(=O)O)=C(Cn3nnc(C)n3)CS[C@H]12)c1csc(N)n1`, for which the call in assay [1], in [2] and in assay [7] was inactive. Moreover, the Potency entry in assay [3], in assay [4], in [5], in assay [6] and in assay [8] was “inactive” throughout.
Take `C[C@H]1O[C@H](O[C@H]2[C@H](O)[C@@H](O)[C@@H](O[C@H]3[C@H](O)[C@@H](O)[C@H](O)O[C@@H]3CO)O[C@@H]2CO)[C@H](O)[C@@H](O)[C@@H]1N[C@H]1C=C(CO)[C@@H](O)[C@H](O)[C@H]1O`: the result in assay [1] and in assay [7] was inactive. Besides, the Potency result in assay [3], in [4], in assay [5], in [6] and in assay [8] was “inactive” each time.
For the compound `O=C(O)Cc1cccc(-c2cc(CCCCCCc3ccc(O[C@H]4O[C@H](CO)[C@@H](O)[C@H](O)[C@@H]4O)c(-c4cccc(CC(=O)O)c4)c3)ccc2O[C@H]2O[C@H](CO)[C@@H](O)[C@H](O)[C@@H]2O)c1`, the activity change, negative = cytotoxicity in [1] is 7.67% [at 0.349 µM]; in assay [6] it was 8.15% [at 0.348 µM]. Besides, in assay [2], the cAMP activity change is -6.17% [at 0.349 µM]. The activation in assay [4] is 1.15% [at 0.349 µM]. In addition, the activity change, negative = inhibition in [5] is 0.629% [at 0.348 µM].
`CCCCCCCC[Si](OCC)(OCC)OCC`: the compound was called inactive in assay [1] and in [7]. Besides, the Potency entry in assay [3], in assay [4], in [5], in [6] and in assay [8] was “inactive” throughout.
For the compound `CCC1Nc2cc(Cl)c(S(N)(=O)=O)cc2S(=O)(=O)N1` (configuration not stated), the call in assay [1] and in [2] was inactive. Also, the Potency entry in assay [3], in assay [4], in assay [6] and in assay [8] was “inactive” throughout.
`CCC(C)(CCC(C)C)C(=O)[O-].CCC(C)(CCC(C)C)C(=O)[O-].[Zn+2]` (configuration not stated): the outcome in assay [1] was inactive. For the same compound, the Potency result in [3], in [4], in assay [5], in [6] and in [8] was “inactive” throughout.
On to `Nc1c(NC/C=C\COc2cc(CN3CCCCC3)ccn2)c(=O)c1=O`, for which the activity change, negative = cytotoxicity in [1] was 0.149% [at 19 µM]; in assay [6] it was 4.14% [at 18.9 µM]. Besides, the cAMP activity change in assay [2] was -0.455% [at 18.9 µM]. Also, in assay [4], the activation was 1.78% [at 19 µM]. In addition, the activity change, negative = inhibition in [5] was 9.62% [at 18.9 µM]. The viability change, negative = cytotoxic in assay [7] is 0.148% [at 15.8 µM].

These data come from PubChem BioAssay (Tox21).
